Our source for the outcome, max response and Potency values is PubChem BioAssay (NCATS).

Several values for one entry are separate records, joined by “and”; a condition that tells them apart may be missing. Identical values can stand only once. Results filed as inconclusive are left out. Activity calls are given as the source filed them. Unless noted, calls come from the whole dose curve; as a rule, active = well fitted curve in the direction sought with a large enough effect; inconclusive = small, poorly fitted or top-dose-only effect, or another doubt; inactive = no such curve, though single readings can be large; an effect the other way counts as inactive or inconclusive.
% is set by controls: 0 for no effect and ±100 for the full control effect.

One experiment can be described thus: qHTS assay for small molecule antagonists of the retinoid-related orphan receptor gamma (ROR-gamma) signaling pathway - cell viability counter screen (AID 720652; active = well fitted curve in the direction sought with a large enough effect in the repeat runs; an effect the other way counts as inactive or inconclusive;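 note: CHO reporter cells with doxycycline-induced ROR-gamma expression; compound exposure lasted 16 hr before ATP read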). The settings on record: RORgamma reporter cell line viability counter screen; series mostly up to 92.2 µM. The procedure, abridged: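 Steps: seed CHO cells bearing TET-inducible ROR and ROR response element-luciferase; rest 5 hr at 37 C; add compound, then doxycycline; incubate 16 hr; add CellTiter-Glo and read luminescence as ATP-based viability.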
(In general: Quantitative high-throughput screening tests each substance at several concentrations.)
For `c1ccc2occc2c1`, the outcome was inactive. On the same count and under the same terms, the same measure for `Nc1cccc2c(N)cccc12`: “inactive”; for `CC(=O)OC/C=C(C)/C=C/C=C(C)/C=C/C1=C(C)CCCC1(C)C`: “inactive”.

A short description of a further experiment: qHTS assay for small molecule agonists of the antioxidant response element (ARE) signaling pathway measured by Nrf2-dependant transcriptional activity - cell viability counter screen (AID 720653; active = well fitted curve in the direction sought with a large enough effect in the repeat runs; an effect the other way counts as inactive or inconclusive). Particulars: ARE-bla HepG2 viability, CellTiter-Glo ATP luminescence, 16 h; max response: stronger effect = lower value. The procedure, abridged:
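ARE-bla HepG2 cells treated with compounds for 16 h at 37C; this counter screen measures viability as intracellular ATP by CellTiter-Glo luminescence after 30 min at room temperature.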
For the molecule `c1ccc2occc2c1`, the max response is 3.88% (inactive) and -20.4% (inactive) and 16.8% (inactive).

Regarding `CC(=O)OC/C=C(C)/C=C/C=C(C)/C=C/C1=C(C)CCCC1(C)C`, the max response was 6.19% (inactive) and 7.05% (inactive). On the same count and under the same terms, with `O=C(Oc1ccccc1)c1cccc(C(=O)Oc2ccccc2)c1` the figure was -2.16% (inactive); with `CCCCCCCCCCCCCCCC[n+]1ccccc1`, -10.4% (inactive); with `Nc1ccc(O)cc1`, -19.2% (inactive). The same measure, in the same setting: the same measure for `Cc1ncc(CO)c(CO)c1O`: -5.07% (inactive).

The next experiment can be described thus: qHTS Assay for Identifying Gametocytocidal Compounds (AID 743244).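 For max response: actives lower the fluorescent signal which means gametocytes are killed.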 Note: potency is the fitted concentration of half-maximal effect. The settings on record: P. falciparum 3D7 stage III-V gametocytes, alamarBlue, 72 h; max response: stronger effect = lower value. In short, it runs like this: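 3D7 gametocytes, stages III–V, 20,000/well; cpd 72 h, 37 °C/5% CO2; + alamarBlue 24 h; fluor. Ex 525/Em 598.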
`CCN(CC)CCNC(=O)c1ccc(NS(C)(=O)=O)cc1`: the max response was -10.8% (inactive). Same read-out and setting: with `O=C(O)/C=C(\CC(=O)O)C(=O)O` the figure was 8.32% (inactive).

On to `CN1CCC(=C2c3ccccc3CCc3cccnc32)CC1`, for which the max response is 7.49% (inactive). Same read-out and setting: the same measure for `CC(=O)CC/C=C(\C)CC/C=C(\C)CC/C=C(\C)CCC=C(C)C`: -1.07% (inactive); for `CC(C(=O)O)c1ccc(/C=C2\CCCCC2=O)cc1` (stereo not given): -9.38% (inactive). On the same count and under the same terms, the same measure for `COc1cc(NS(=O)(=O)c2ccc(N)cc2)nc(C)n1`: 34.9% (inactive); for `CN1CC(=O)N2[C@H](c3ccc4c(c3)OCO4)c3[nH]c4ccccc4c3C[C@@H]2C1=O`: -3.23% (inactive); for `O=C(CCC1CCN(Cc2ccccc2)CC1)c1ccc2c(c1)NCCCC2`: -4.54% (inactive).

`COc1ccccc1OCC1CNC(=O)O1` (stereo not given): the max response is -14.2% (inactive). Still for that read-out and setting: the same measure for `NC(=O)COCCN1CCN(C(c2ccccc2)c2ccc(Cl)cc2)CC1` (stereo not given): -3.31% (inactive). Still for that read-out and setting: with `NCC(=O)O` the figure was -6.74% (inactive). On to `Cc1cc2nc3ccc(=[N+](C)C)cc-3sc2cc1N`, for which the Potency was 6.31 µM (active). With `COc1cc(C(=O)OC(COCCC(C)C)CN2CCOCC2)cc(OC)c1OC` (stereo not given), the max response is 4.25% (inactive). Regarding `CCOC(=O)NNc1ccc(N(CC)CC(C)O)nn1` (stereo not given), the max response is 0.172% (inactive). Same read-out and setting: with `CCCCC/C=C\C/C=C\CCCCCCCC(=O)NC(C)c1ccccc1` (stereo not given) the figure was -1.75% (inactive); with `CO/N=C(/C(=O)N[C@@H]1C(=O)N2C(C(=O)OCOC(=O)C(C)(C)C)=C(C)CS[C@H]12)c1csc(N)n1`, -0.603% (inactive). For the molecule `O=C(O)C(=O)Nc1cccc(-c2nn[nH]n2)c1`, the max response was -10.1% (inactive). The same measure, in the same setting: the same measure for `c1ccc2occc2c1`: -7.52% (inactive); for `CCCCCC[C@@H](CCC)C(=O)O`: 16.9% (inactive). The same measure, in the same setting: the same measure for `CC(=O)OC/C=C(C)/C=C/C=C(C)/C=C/C1=C(C)CCCC1(C)C`: -2.65% (inactive). Still for that read-out and setting: with `O=C(Oc1ccccc1)c1cccc(C(=O)Oc2ccccc2)c1` the figure was -7.52% (inactive); with `CCOC(=O)c1ccc(OCCN2C[C@H](O)[C@@H](O)[C@H](O)[C@H]2CO)cc1`, -1.08% (inactive). Regarding `CC(=O)OCC(=O)[C@@]1(O)CCC2C3CCC4=CC(=O)CC[C@]4(C)C3[C@@H](O)C[C@@]21C` (stereo not given in full), the max response is -8.54% (inactive). The same measure, in the same setting: the same measure for `Cc1cccc(C)c1NC(=O)c1cc(S(N)(=O)=O)c(Cl)cc1O`: 11.8% (inactive); for `O=P(O)(O)OCC(O)CO` (stereo not given): 11.3% (inactive); for `Cc1cc(O)c2c(O)c3c(O)cccc3cc2c1`: 12.2% (inactive).

As to `N=C(N)c1ccc(OCCCOc2ccc(C(=N)N)cc2)cc1`, the Potency was 4.47 µM (active).

In the case of `CSc1ccc(/C=C2/C(C)=C(CC(=O)O)c3cc(F)ccc32)cc1`, the max response is -4.94% (inactive). In the case of `O=C1OC2(c3ccccc31)c1cc(I)c(O)c(I)c1Oc1c2cc(I)c(O)c1I`, the max response was -3.42% (inactive).

As to `O=C(CCCCC(=O)Nc1c(I)cc(I)c(C(=O)O)c1I)Nc1c(I)cc(I)c(C(=O)O)c1I`, the max response was 35.4% (inactive). Still for that read-out and setting: the same measure for `CO[C@@]1(NC(=O)CSC[C@@H](N)C(=O)O)C(=O)N2C(C(=O)O)=C(CSc3nnnn3C)CS[C@@H]21`: 3.25% (inactive); for `CN1C(=O)CC(C)(c2ccccc2)C1=O` (stereo not given): -8.12% (inactive). With `CCC1=C[C@@H]2CN(C1)Cc1c([nH]c3ccccc13)[C@@](C(=O)OC)(c1cc3c(cc1OC)N(C)[C@H]1[C@@](O)(C(=O)OC)[C@H](OC(C)=O)[C@]4(CC)C=CCN5CC[C@]31[C@@H]54)C2`, the Potency was 11.2 µM (active). For `C[C@H]1C[C@H]2[C@@H]3CCC4=CC(=O)C=C[C@]4(C)[C@H]3C(=O)C[C@]2(C)[C@@]1(O)C(=O)CO`, the max response was -0.729% (inactive). On to `CCCC(=O)O[C@]1(C(=O)COC(=O)CC)CC[C@H]2[C@@H]3CCC4=CC(=O)CC[C@]4(C)[C@H]3[C@@H](O)C[C@@]21C`, for which the max response is 31.6% (inactive). Still for that read-out and setting: with `Cc1ncc(CO)c(CO)c1O` the figure was -15.9% (inactive).
